PglD DTNB: inhibitors of Campylobacter jejuni PglD acetyltransferase; purified PglD enzyme, DTNB colorimetric CoA detection; 360,000 compounds, 0.098% hits; AID 602405; inhibition, % at 12.5 µM; in the data active = inhibition above about 16%, passing the limit was not always enough
F508del corr: CFTR F508del correction in bronchial cells; activity (quench increase), % at 7.58 µM; 350,000 compounds, 0.36% hits; AID 720511; CFBE cells, YFP halide quenching; stimulated with forskolin plus potentiator P3; % fluorescence drop versus neutral controls;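 active = mean added fluorescence quench of at least 8% versus neutral control, with both replicates also reaching 8%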;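 also: cells transiently co-express mutant CFTR-F508del with the halide-sensitive YFP; corrector assay measuring rescue of mutant channel to the surface after 24 h compound exposure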
ARNT-TACC3 inh: ARNT/TACC3 interaction disruption; Q9Y6A5; AlphaScreen His-ARNT PAS-B/GST-TACC3 binding, luminescence; TACC3 fragment carries E629A point mutation; inhibition, % at 9.99 µM; 390,000 compounds, 0.66% hits; AID 623870;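 active = mean inhibition of replicates at least 50% and at least half of replicates each reaching 50%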
Statin myotox sup: suppression of simvastatin myotoxicity. AID 602340. C2C12 myotubes + simvastatin, ATP luminescence, 48 h; scaled: DMSO 0, geranylgeraniol control 100. 330,000 compounds, 0.78% hits. rescue of ATP level, % at 7.49 µM;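 active = mean ATP rescue above about 67%, or every replicate alone reaching that limit, limit read from the data, passing the limit was not always enough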;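 also: myotubes were challenged with 10 µM simvastatin during compound exposure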
Each line names hits and unclear results; the compound was inactive in the other large screens. Only some compounds are listed: those with a hit (about 1.4% of all), similar ones and a draw of the others.

CC1(Cc2ccccc2OC(F)(F)F)C(=O)Nc2ccc(S(=O)(=O)NC3CCCCC3)cc21 (configuration not stated)	Statin myotox sup 132.1 (no result: ARNT-TACC3 inh)
Cc1ccc(S(=O)(=O)N[C@@H]2CC[C@@H](CCn3cc(C(C)C)nn3)O[C@@H]2CO)cc1	none
C[C@@H]1CN([C@H](C)CO)C(=O)Cc2cc(NS(=O)(=O)c3ccccc3)ccc2O[C@@H]1CN(C)C(=O)Nc1ccccc1	none
Cc1ccc(Nc2nc(-c3sc(C)nc3C)cs2)cc1	F508del corr 19
O=C(N/N=C\c1ccccc1OCc1ccccc1)c1ccco1	none (no result: PglD DTNB, ARNT-TACC3 inh, Statin myotox sup)
COc1ccc(CN(C)C[C@H]2Oc3ccc(NS(=O)(=O)c4ccc(Cl)cc4)cc3CC(=O)N([C@H](C)CO)C[C@H]2C)cc1	none
CCc1ccc(CCC(=O)Nc2ccc(OC)cc2)o1	none (no result: F508del corr)
C[C@H]1CN([C@@H](C)CO)C(=O)c2cc(-c3ccc(C#N)cc3)cnc2O[C@@H]1CN(C)C(=O)c1ccccc1	none
CN(C)NC(=S)Nc1ccc2nc(-c3ccccn3)c(-c3ccccn3)nc2c1	ARNT-TACC3 inh 73.0 (no result: F508del corr)
CC(Oc1ccc2ccc(=O)oc2c1)C(=O)NCCCn1ccnc1 (configuration not stated)	Statin myotox sup 96
O=C(NCC(=O)N(Cc1ccccc1)C(C(=O)NC1CCCC1)c1cccnc1)c1ccco1 (configuration not stated)	none (no result: F508del corr)
C=CCOC(=O)[C@H]1[C@@H]2C(=O)O[C@@H](c3ccccc3)[C@@H](c3ccccc3)N2[C@@H](c2ccc(OCCOC(=O)[C@@H]3C[C@@H]4C(=O)N[C@@H](CC(C)C)C(=O)N4[C@@H]3c3ccc(O)cc3)cc2)[C@]12C(=O)Nc1ccc(I)cc12	none (no result: Statin myotox sup)
CN1CCN(C(=O)C[C@@H]2CC[C@H]3[C@@H](COC[C@H](O)CN3C(=O)Nc3ccc4c(c3)OCO4)O2)CC1	none
COC(=O)NC(=C(Cl)Cl)S(=O)(=O)c1ccccc1	Statin myotox sup 147 (no result: F508del corr)
O=C(c1ccc([N+](=O)[O-])o1)N1CCN(c2nc3ccc(F)cc3s2)CC1	Statin myotox sup 68
CO[C@H]1CN(C)C(=O)c2ccc(NS(C)(=O)=O)cc2OC[C@H](C)N(Cc2cncnc2)C[C@H]1C	none
Cc1cccc(C)c1OCC(=O)OCC(=O)Nc1ccc(Cl)cn1	F508del corr 23
CCN(CC(=O)Nc1c(F)cccc1F)C(=O)C1CCN(C(=O)c2ccc(Cl)cc2)CC1	none
O=c1c2ccccc2sc2c(CO)ccc(NCCN3CCCCC3)c12	F508del corr 17.4 (no result: PglD DTNB, Statin myotox sup)
Nc1ccc(N)c(C(=O)O)c1	ARNT-TACC3 inh 47.4 (no result: F508del corr)
CC(C)n1cc(/C=C/c2cc[n+](C)cc2)c2ccccc21	F508del corr 9.2
C[C@@H]1CN([C@@H](C)CO)C(=O)c2cccc(NC(=O)Nc3ccc4c(c3)OCO4)c2O[C@H]1CN(C)C(=O)Nc1ccc(F)cc1	none
COc1ccc2c3c(n(C)c2c1)[C@@H](CO)N(C(=O)C1CC1)CC31CN(C(=O)CN(C)C)C1	none (no result: PglD DTNB, ARNT-TACC3 inh, Statin myotox sup)
C=CCn1c(Cc2nc3ccccc3[nH]2)n[nH]c1=S	ARNT-TACC3 inh 49 (no result: F508del corr)
COc1ccc(CSc2nnc(Cc3sc(-c4ccccc4)nc3-c3ccccc3)o2)cc1	Statin myotox sup 96 (no result: F508del corr)
CCCC(=O)Nc1ccc2c(c1)C(=O)N(C)C[C@@H](OC)[C@H](C)CN(C(=O)CN1CCOCC1)[C@H](C)CO2	F508del corr 8.4 (no result: ARNT-TACC3 inh)
O=C(NCCc1ccc(C(F)(F)F)cc1)C1COc2ccccc2O1 (configuration not stated)	none
CO[C@@H]1CN(C)C(=O)c2ccc(NC(C)=O)cc2OC[C@H](C)N(C(=O)CN2CCOCC2)C[C@@H]1C	none (no result: PglD DTNB, ARNT-TACC3 inh)
C[C@@H]1CN([C@H](C)CO)C(=O)Cc2cc(NS(=O)(=O)c3ccc(Cl)cc3)ccc2O[C@H]1CN(C)CC1CCCCC1	Statin myotox sup 123.6
COc1cccc(C(=O)Nc2ccc3[nH]c(=O)[nH]c3c2)c1OC	none
S=c1[nH]nc(-c2ccccn2)n1/N=C/c1ccc(Cl)c(Cl)c1	none (no result: ARNT-TACC3 inh, Statin myotox sup)
Cc1cccc2cc(COC(=O)c3ccccc3)c(=O)[nH]c12	none (no result: F508del corr)
C[C@@H]1CN([C@H](C)CO)C(=O)c2cccc(NC(=O)Nc3ccc4c(c3)OCO4)c2O[C@H]1CN(C)Cc1ccc(Cl)c(Cl)c1	none
CO[C@@H]1CN(C)C(=O)c2ccc(NS(C)(=O)=O)cc2OC[C@H](C)N(C(=O)C2CCOCC2)C[C@H]1C	none
COc1ccccc1C#Cc1ccc2c(c1)O[C@@H](CN(C)Cc1cccnc1)[C@H](C)CN([C@H](C)CO)S2(=O)=O	F508del corr 8.2
O=C(COC(=O)c1ccccn1)c1cccc(Br)c1	ARNT-TACC3 inh 50 (no result: Statin myotox sup)
Cc1ccc(NC(=O)/C(=C\c2ccc([N+](=O)[O-])cc2)NC(=O)c2ccccc2)cc1	none (no result: F508del corr)
COc1ccc(OCCC(=O)Nc2cc(C)on2)cc1	none (no result: F508del corr)
COCc1cc(C)nc(OCC(=O)N/N=C/c2ccc(O)cc2O)c1C#N	ARNT-TACC3 inh 73 (no result: PglD DTNB, Statin myotox sup)
COC(=O)c1ccc(CSc2nc3c(cnn3-c3ccc(C)c(C)c3)c(=O)[nH]2)o1	Statin myotox sup 132 (no result: F508del corr, ARNT-TACC3 inh)
Clc1ccc(N(CC2CO2)CC2CO2)cc1 (configuration not stated)	F508del corr 8.1 (no result: PglD DTNB, Statin myotox sup)
Cc1ccc(N=C2NC(=O)/C(=C/c3cccn3C)S2)c(C)c1	none (no result: PglD DTNB, Statin myotox sup)
COc1ccccc1N1CCN(C(CNS(=O)(=O)c2cccs2)c2cccnc2)CC1 (configuration not stated)	F508del corr 8.1
C[C@@H]1CN([C@@H](C)CO)C(=O)c2cc(NC(=O)Nc3ccc4c(c3)OCO4)ccc2O[C@@H]1CN(C)S(=O)(=O)c1ccc(Cl)cc1	none (no result: Statin myotox sup)
Cc1noc(C)c1NC(=O)N(C)C[C@H]1OCCCC[C@@H](C)Oc2ccc(NC(=O)c3ccncc3)cc2C(=O)N([C@H](C)CO)C[C@H]1C	none
Cc1cc(NCc2ccccn2)n2ncc(-c3ccccc3)c2n1	F508del corr 8.5
C[C@H](CO)N1C[C@H](C)[C@@H](CN(C)CC2CCCCC2)Oc2ccc(NS(=O)(=O)c3ccc(Cl)cc3)cc2CC1=O	Statin myotox sup 122.7
Cc1ccccc1OCC(=O)N/N=C/c1cccc2cccnc12	ARNT-TACC3 inh 65.2
COC1=C(Nc2ccc(OC)cc2)C(=O)c2ccccc2C1=O	ARNT-TACC3 inh 52.6 (no result: PglD DTNB, F508del corr, Statin myotox sup)
Cc1ccc(-c2csc3nc4c5ccccc5c(NCCCN(C)C)nn4c(=O)c23)cc1	ARNT-TACC3 inh 67
CCCNC(=O)C[C@H]1CC[C@@H]2[C@H](COC[C@H](O)CN2Cc2cccc(F)c2)O1	none
O=C(c1ccccc1)N1CCN(C(=O)C2CC2)CC1	none (no result: ARNT-TACC3 inh)
O=[N+]([O-])c1ccc(Sc2cccc3cccnc23)c([N+](=O)[O-])c1	Statin myotox sup 73.3
C[C@@H](NC(=O)C[C@H]1C[C@H]2c3cc(NS(=O)(=O)c4ccc(F)cc4)ccc3O[C@H]2[C@H](CO)O1)c1ccccc1	none
Cc1n[nH]c(C)c1S(=O)(=O)N1CCN(c2ccccn2)CC1	Statin myotox sup 77.6 (no result: F508del corr)
O=C(Nc1cc(F)ccc1F)N1CC(=O)N2[C@@H](CO)[C@H](c3ccc(C#CC4CCCCC4)cc3)[C@@H]2C1	F508del corr 9.9 (no result: PglD DTNB, ARNT-TACC3 inh, Statin myotox sup)
CC(=O)C1=C(C)NC(SCC(N)=O)=C(C#N)C1c1ccco1 (configuration not stated)	none
Fc1ccc2nc(C3CCN(Cc4nc(CC5CC5)no4)CC3)[nH]c2c1	F508del corr 8.6 (no result: PglD DTNB, Statin myotox sup)
COC1=C(N)C(=O)c2nc(-c3nc(C(=O)O)c(C)c(-c4ccc(OC)c(OC)c4O)c3N)ccc2C1=O	ARNT-TACC3 inh 65 (no result: F508del corr, Statin myotox sup)
O=C([C@H]1[C@H](CO)[C@H]2Cn3c(cccc3=O)[C@H]2N1Cc1ccccc1Cl)N1CCOCC1	none
CCCCn1c(=O)c(-c2ccccc2)c(O)c2ccccc21	Statin myotox sup 120 (no result: F508del corr)
C/C=C/c1ccc([C@@H]2[C@@H](CO)N(C(=O)COC)[C@H]2CNC(=O)CC)cc1	none
CCOC(=O)Nc1cc2c(c(N)n1)N=C(c1ccccc1)CN2	F508del corr 12.1, ARNT-TACC3 inh 8.7 (no result: PglD DTNB, Statin myotox sup)
COC(=O)c1cn(NC(=O)c2cc([N+](=O)[O-])ccc2F)c(=O)c2ccccc12	F508del corr 8.7 (no result: PglD DTNB, Statin myotox sup)
CC(=O)N(/N=C1\Sc2ccccc2C1=O)c1ccc(C)cc1C	none (no result: PglD DTNB, F508del corr, Statin myotox sup)
Cc1sc2nc(SCC(=O)NCc3ccco3)n(Cc3ccccc3)c(=O)c2c1C	Statin myotox sup 114 (no result: F508del corr)
